Reference: PubChem BioAssay AID1159580 (chemical genetic matrix, 2015)
Several values for one entry are separate records, joined by “and”; a condition that tells them apart may be missing. Equal values may be shown once. Among all 5,500 compounds or so, about 2,000 (36%) were called active. Not shown: some 18% with an inconclusive outcome. Rule as the data show it: active = normalized growth mostly below about 0.91 (no sharp cut-off); inconclusive = no clear call, values can overlap the other calls; inactive = mostly above about 0.92. Some of the results follow.

Experiment: chemical genetic growth profiling, strain panel (AID 1159580);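 also: tested at 20 µM; growth read once vehicle control cultures reached saturation at 30 °C; 1 = growth at the plate median or of vehicle wells; lower values mean less growth of the strain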
Conditions: S. cerevisiae deletion strains, growth OD

Measured: normalized growth

CC(C)c1ccc2c(c1)CCC1C(C)(C(N)=O)CCCC21C (stereo unspecified)
inactive: locus YAL013W, strain DEP1, stronger effect = lower value 0.923 | locus YAL021C, strain ccr4, stronger effect = lower value 1.01 | locus YAL026C, strain drs2, stronger effect = lower value 0.916 | locus YAL030W, strain snc1, stronger effect = lower value 0.966 | locus YBL061C, strain skt5, stronger effect = lower value 0.951 | locus YBR009C, strain hhf1, stronger effect = lower value 0.947 | locus YBR021W, strain FUR4, stronger effect = lower value 1.02 | locus YBR023C, strain chs3, stronger effect = lower value 0.916 | locus YBR171W, strain sec66, stronger effect = lower value 0.952 | locus YBR229C, strain ROT2, stronger effect = lower value 0.983 | locus YBR231C, strain swc5, stronger effect = lower value 0.993 | locus YBR279W, strain paf1, stronger effect = lower value 0.992 | locus YCL011C, strain gbp2, stronger effect = lower value 0.941 | locus YCL016C, strain dcc1, stronger effect = lower value 0.94 | locus YCL029C, strain bik1, stronger effect = lower value 0.969 | locus YCL061C, strain MRC1, stronger effect = lower value 0.953 | locus YCL069W, strain vba3, stronger effect = lower value 0.969 | locus YCR088W, strain abp1, stronger effect = lower value 0.958 | locus YDL005C, strain med2, stronger effect = lower value 0.954 | locus YDL035C, strain GPR1, stronger effect = lower value 0.88 | locus YDL040C, strain nat1, stronger effect = lower value 0.976 | locus YDL101C, strain DUN1, stronger effect = lower value 0.946 | locus YDL134C, strain PPH21, stronger effect = lower value 0.898 | locus YDL185W, strain tfp1, stronger effect = lower value 0.991 | locus YDR001C, strain nth1, stronger effect = lower value 0.948 | locus YDR069C, strain doa4, stronger effect = lower value 0.989 | locus YDR101C, strain arx1, stronger effect = lower value 0.937 | locus YDR159W, strain sac3, stronger effect = lower value 0.895 | locus YDR162C, strain NBP2, stronger effect = lower value 0.872 | locus YDR195W, strain ref2 0.922 | locus YDR297W, strain sur2, stronger effect = lower value 0.968 | locus YDR318W, strain mcm21, stronger effect = lower value 0.931 | locus YDR334W, strain swr1, stronger effect = lower value 0.965 | locus YDR335W, strain msn5, stronger effect = lower value 0.976 | locus YDR388W, stronger effect = lower value 0.972 | locus YDR502C, strain sam2, stronger effect = lower value 0.926 | locus YEL003W, strain gim4, stronger effect = lower value 0.971 | locus YEL037C, strain rad23, stronger effect = lower value 0.973 | locus YEL061C, strain CIN8 (second series), stronger effect = lower value 0.96 | locus YEL061C, strain CIN8, stronger effect = lower value 0.962 | locus YER015W, strain faa2, stronger effect = lower value 0.982 | locus YER016W, strain bim1, stronger effect = lower value 0.967 | locus YER110C, stronger effect = lower value 0.995 | locus YER111C, strain swi4, stronger effect = lower value 0.936 | locus YER155C, strain BEM2 (second series), stronger effect = lower value 0.955 | locus YFR010W, strain ubp6, stronger effect = lower value 0.957 | locus YGL078C, strain dbp3, stronger effect = lower value 0.964 | locus YGL167C, strain pmr1, stronger effect = lower value 0.945 | locus YGL173C, strain kem1, stronger effect = lower value 0.951 | locus YGL227W, strain vid30, stronger effect = lower value 0.965 | locus YGL240W, strain doc1, stronger effect = lower value 0.963 | locus YGL248W, strain PDE1, stronger effect = lower value 0.926 | locus YGL253W, strain hxk2, stronger effect = lower value 0.951 | locus YGR135W, strain pre9, stronger effect = lower value 0.932 | locus YGR252W, strain gcn5, stronger effect = lower value 0.857 | locus YHR013C, strain ard1, stronger effect = lower value 1.09 | locus YHR027C, strain rpn1, stronger effect = lower value 0.979 | locus YHR079C, strain IRE1 (second series), stronger effect = lower value 0.974 | locus YHR094C, strain hxt1, stronger effect = lower value 1 | locus YHR129C, strain ARP1, stronger effect = lower value 0.941 | locus YHR200W, strain rpn10, stronger effect = lower value 0.945 | locus YIL066C, strain RNR3, stronger effect = lower value 0.902 | locus YIL073C, strain SPO22, stronger effect = lower value 0.833 | locus YIL125W, strain kgd1, stronger effect = lower value 0.939 | locus YIR030C, strain dcg1, stronger effect = lower value 0.97 | locus YJL092W, strain hpr5, stronger effect = lower value 0.956 | locus YJL095W, strain BCK1 (second series), stronger effect = lower value 0.966 | locus YJL115W, strain asf1, stronger effect = lower value 0.976 | locus YJL129C, strain trk1, stronger effect = lower value 0.905 | locus YJL134W, strain LCB3, stronger effect = lower value 0.983 | locus YJL154C, strain vps35, stronger effect = lower value 0.961 | locus YJL164C, strain tpk1, stronger effect = lower value 0.941 | locus YJL166W, strain qcr8, stronger effect = lower value 0.965 | locus YJL168C, strain set2, stronger effect = lower value 0.993 | locus YJL187C, strain SWE1 (second series), stronger effect = lower value 0.924 | locus YJL187C, strain SWE1, stronger effect = lower value 0.968 | locus YJR043C, strain POL32, stronger effect = lower value 0.941 | locus YJR066W, strain TOR1, stronger effect = lower value 0.936 | locus YKL068W, stronger effect = lower value 0.965 | locus YKL085W, strain MDH1 (second series), stronger effect = lower value 0.944 | locus YKL085W, strain MDH1, stronger effect = lower value 0.944 | locus YKL160W, strain elf1, stronger effect = lower value 0.952 | locus YKL190W, strain CNB1, stronger effect = lower value 0.969 | locus YKR026C, strain gcn3, stronger effect = lower value 0.969 | locus YKR091W, strain srl3, stronger effect = lower value 0.963 | locus YLL001W, strain dnm1, stronger effect = lower value 0.926 | locus YLL026W, stronger effect = lower value 0.976 | locus YLL041C, strain sdh2, stronger effect = lower value 0.96 | locus YLR027C, strain aat2, stronger effect = lower value 0.979 | locus YLR058C, strain SHM2, stronger effect = lower value 0.949 | locus YLR102C, strain apc9, stronger effect = lower value 0.986 | locus YLR221C, strain rsa3, stronger effect = lower value 0.916 | locus YLR258W, strain gsy2, stronger effect = lower value 0.966 | locus YLR268W, strain sec22, stronger effect = lower value 0.917 | locus YLR320W, strain mms22, stronger effect = lower value 0.911 | locus YLR342W, strain FKS1, stronger effect = lower value 0.946 | locus YLR357W, strain rsc2, stronger effect = lower value 0.952 | locus YLR370C, strain arc18, stronger effect = lower value 0.952 | locus YLR384C, strain iki3, stronger effect = lower value 0.954 | locus YML016C, strain PPZ1, stronger effect = lower value 0.977 | locus YML032C, strain rad52, stronger effect = lower value 0.954 | locus YML120C, strain ndi1, stronger effect = lower value 0.939 | locus YML124C, strain tub3, stronger effect = lower value 0.972 | locus YMR058W, strain fet3, stronger effect = lower value 0.958 | locus YMR078C, strain ctf18, stronger effect = lower value 0.984 | locus YMR125W, strain sto1, stronger effect = lower value 0.954 | locus YMR129W, stronger effect = lower value 0.952 | locus YMR205C, strain PFK2, stronger effect = lower value 0.894 | locus YMR223W, strain ubp8, stronger effect = lower value 0.929 | locus YMR231W, strain pep5, stronger effect = lower value 0.98 | locus YMR263W, strain SAP30, stronger effect = lower value 0.943 | locus YNL067W, strain RPL9B, stronger effect = lower value 0.935 | locus YNL128W, strain TEP1, stronger effect = lower value 0.925 | locus YNL183C, strain NPR1, stronger effect = lower value 0.9 | locus YNL209W, strain ssb2, stronger effect = lower value 0.974 | locus YNL248C, strain rpa49, stronger effect = lower value 0.942 | locus YNL250W, strain rad50, stronger effect = lower value 0.97 | locus YNL271C, strain bni1, stronger effect = lower value 0.951 | locus YNL307C, strain MCK1, stronger effect = lower value 0.942 | locus YNL322C, strain KRE1 (second series), stronger effect = lower value 0.937 | locus YNR049C, strain mso1, stronger effect = lower value 0.969 | locus YOL012C, strain htz1 1.06 | locus YOL147C, strain pex11, stronger effect = lower value 0.965 | locus YOR001W, strain rrp6, stronger effect = lower value 0.973 | locus YOR069W, strain VPS5, stronger effect = lower value 0.966 | locus YOR070C, strain gyp1, stronger effect = lower value 0.955 | locus YOR080W, strain dia2, stronger effect = lower value 0.964 | locus YOR083W, strain WHI5, stronger effect = lower value 0.917 | locus YOR106W, strain vam3, stronger effect = lower value 0.955 | locus YOR136W, strain idh2, stronger effect = lower value 0.962 | locus YOR144C, strain elg1, stronger effect = lower value 0.956 | locus YOR231W, strain MKK1, stronger effect = lower value 0.891 | locus YOR265W, strain rbl2, stronger effect = lower value 0.965 | locus YOR270C, strain vph1, stronger effect = lower value 0.984 | locus YOR290C, strain snf2, stronger effect = lower value 0.902 | locus YOR316C, strain cot1, stronger effect = lower value 0.983 | locus YPL078C, strain atp4, stronger effect = lower value 0.946 | locus YPL106C, strain sse1, stronger effect = lower value 0.93 | locus YPL240C, strain hsp82, stronger effect = lower value 0.966 | locus YPL241C, strain CIN2, stronger effect = lower value 0.98 | locus YPL256C, strain CLN2, stronger effect = lower value 0.838 | locus YPR119W, strain clb2, stronger effect = lower value 0.942 | locus YPR141C, strain kar3, stronger effect = lower value 0.968 | locus YPR163C, strain tif3, stronger effect = lower value 0.966 | locus YPR167C, strain met16, stronger effect = lower value 0.985 | strain wtn01, stronger effect = lower value 0.922
active: locus YDL074C, strain BRE1, stronger effect = lower value 0.76 | locus YDL192W, strain arf1, stronger effect = lower value 0.831 | locus YDR137W, strain rgp1, stronger effect = lower value 0.679 | locus YDR392W, strain spt3, stronger effect = lower value 0.627 | locus YER155C, strain BEM2, stronger effect = lower value 0.89 | locus YER167W, strain BCK2, stronger effect = lower value 0.898 | locus YGL086W, strain mad1, stronger effect = lower value 0.894 | locus YGR229C, strain SMI1, stronger effect = lower value 0.654 | locus YHR079C, strain IRE1, stronger effect = lower value 0.848 | locus YHR142W, strain chs7, stronger effect = lower value 0.801 | locus YKL009W, strain mrt4, stronger effect = lower value 0.856 | locus YKR001C, strain vps1, stronger effect = lower value 0.78 | locus YLR039C, strain RIC1, stronger effect = lower value 0.569 | locus YLR113W, strain HOG1, stronger effect = lower value 0.78 | locus YLR262C, strain YPT6 (second series), stronger effect = lower value 0.734 | locus YLR262C, strain YPT6, stronger effect = lower value 0.498 | locus YLR330W, strain CHS5, stronger effect = lower value 0.909 | locus YLR342W, strain FKS1 (second series), stronger effect = lower value 0.645 | locus YLR371W, strain rom2, stronger effect = lower value 0.671 | locus YLR418C, strain cdc73, stronger effect = lower value 0.76 | locus YMR307W, strain GAS1, stronger effect = lower value 0.418 | locus YNL071W, strain lat1, stronger effect = lower value 0.916 | locus YNL233W, strain BNI4, stronger effect = lower value 0.792 | locus YNL298W, strain CLA4, stronger effect = lower value 0.887 | locus YNR052C, strain pop2, stronger effect = lower value 0.847 | locus YOR061W, strain CKA2, stronger effect = lower value 0.885 | locus YOR184W, strain ser1, stronger effect = lower value 0.703 | locus YPL051W, strain arl3, stronger effect = lower value 0.915
0.815 (active) and 0.881 (inactive): locus YHR030C, strain SLT2, stronger effect = lower value
0.695 (active) and 0.911 (inactive): locus YJL095W, strain BCK1, stronger effect = lower value
